# In article PMC5540273 (PLoS ONE, 2017):
# What was measured:
# Settings in all cases: concentration: 1 μM, replicates: in singlicate; n = 1
# HASPIN = system: T1, HASPIN
# T1 construct: gene GSG2
# HCK = system: HCK
# HIPK1 = system: HIPK1
# HIPK2 = system: HIPK2
# HIPK3 = system: HIPK3
# HIPK4 = system: HIPK4
# HPK1 = system: HPK1
# HUNK = system: HUNK
# ICK = system: ICK
# IGF1R = system: IGF1R
# IKK-alpha = system: T2, IKK-alpha
# T2 construct: gene CHUK
# IKK-beta = system: T3, IKK-beta
# T3 construct: gene IKBKB
# IKK-epsilon = system: T4, IKK-epsilon
# T4 construct: gene IKBKE
# INSRR = system: INSRR
# INSR = system: INSR
# IRAK1 = system: IRAK1
# IRAK3 = system: IRAK3
# IRAK4 = system: IRAK4
# ITK = system: ITK
# [1] = system: JAK1(JH1domain-catalytic)
# 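Further: KINOMEscan kinase panel screen.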
compound,measurement,setting,value
O=C1NC(=O)C(c2ccccc2Cl)=C1Nc1cccc(Cl)c1 [SB-342409],%Inh,HASPIN,0%
same,%Inh,HCK,0%
same,%Inh,HIPK1,0%
same,%Inh,HIPK2,0%
same,%Inh,HIPK3,2%
same,%Inh,HIPK4,3%
same,%Inh,HPK1,49%
same,%Inh,HUNK,0%
same,%Inh,ICK,45%
same,%Inh,IGF1R,20%
same,%Inh,IKK-alpha,18%
same,%Inh,IKK-beta,36%
same,%Inh,IKK-epsilon,0%
same,%Inh,INSRR,1%
same,%Inh,INSR,7%
same,%Inh,IRAK1,28%
same,%Inh,IRAK3,0%
same,%Inh,IRAK4,32%
same,%Inh,ITK,14%
same,%Inh,[1],1%
Nc1cccc(-c2ccc3c(N)n[nH]c3c2)c1 [GSK2193613],%Inh,HASPIN,90.5%
same,%Inh,HCK,0%
same,%Inh,HIPK1,0%
same,%Inh,HIPK2,0%
same,%Inh,HIPK3,100%
same,%Inh,HIPK4,0%
same,%Inh,HPK1,48%
same,%Inh,HUNK,23%
same,%Inh,ICK,0%
same,%Inh,IGF1R,8%
same,%Inh,IKK-alpha,0%
same,%Inh,IKK-beta,0%
same,%Inh,IKK-epsilon,11%
same,%Inh,INSRR,0%
same,%Inh,INSR,0%
same,%Inh,IRAK1,10%
same,%Inh,IRAK3,0%
same,%Inh,IRAK4,0%
same,%Inh,ITK,10%
same,%Inh,[1],0%
COC(=O)Nc1nc2ccc(Oc3ccc(NC(=O)Nc4cc(C(F)(F)F)ccc4F)cc3)cc2[nH]1.Cl [GW654607],%Inh,HASPIN,12%
same,%Inh,HCK,51%
same,%Inh,HIPK1,8%
same,%Inh,HIPK2,0%
same,%Inh,HIPK3,10%
same,%Inh,HIPK4,92%
same,%Inh,HPK1,57%
same,%Inh,HUNK,8%
same,%Inh,ICK,11%
same,%Inh,IGF1R,2%
same,%Inh,IKK-alpha,72%
same,%Inh,IKK-beta,36%
same,%Inh,IKK-epsilon,17%
same,%Inh,INSRR,0%
same,%Inh,INSR,0%
same,%Inh,IRAK1,21%
same,%Inh,IRAK3,6%
same,%Inh,IRAK4,3%
same,%Inh,ITK,0%
same,%Inh,[1],69%
Cc1ccc(C)c(NC(=O)Nc2ccc(C)c(-c3ccc(C(=O)Nc4ccncc4)cc3)c2)c1 [GSK1398473],%Inh,HASPIN,0%
same,%Inh,HCK,92.4%
same,%Inh,HIPK1,0%
same,%Inh,HIPK2,0%
same,%Inh,HIPK3,12%
same,%Inh,HIPK4,0%
same,%Inh,HPK1,36%
same,%Inh,HUNK,0%
same,%Inh,ICK,8%
same,%Inh,IGF1R,0%
same,%Inh,IKK-alpha,0%
same,%Inh,IKK-beta,8%
same,%Inh,IKK-epsilon,0%
same,%Inh,INSRR,0%
same,%Inh,INSR,0%
same,%Inh,IRAK1,5%
same,%Inh,IRAK3,1%
same,%Inh,IRAK4,19%
same,%Inh,ITK,13%
same,%Inh,[1],0%
Cl.Cl.NC(CNC(=O)c1cc(Br)c(-c2ccnc3[nH]ccc23)s1)c1ccccc1 (stereo not shown) [GSK1322949],%Inh,HASPIN,92.6%
same,%Inh,HCK,0%
same,%Inh,HIPK1,65%
same,%Inh,HIPK2,68%
same,%Inh,HIPK3,73%
same,%Inh,HIPK4,97.3%
same,%Inh,HPK1,69%
same,%Inh,HUNK,0%
same,%Inh,ICK,0%
same,%Inh,IGF1R,0%
same,%Inh,IKK-alpha,73%
same,%Inh,IKK-beta,69%
same,%Inh,IKK-epsilon,18%
same,%Inh,INSRR,0%
same,%Inh,INSR,9%
same,%Inh,IRAK1,90.4%
same,%Inh,IRAK3,55%
same,%Inh,IRAK4,11%
same,%Inh,ITK,31%
same,%Inh,[1],24%
Cc1ccc(NC(=O)c2ccnc(N3CCCCC3)c2)cc1-c1ccc(C(=O)NCC2CC2)cc1 [GW775610],%Inh,HASPIN,0%
same,%Inh,HCK,0%
same,%Inh,HIPK1,11%
same,%Inh,HIPK2,9%
same,%Inh,HIPK3,0%
same,%Inh,HIPK4,0%
same,%Inh,HPK1,24%
same,%Inh,HUNK,0%
same,%Inh,ICK,25%
same,%Inh,IGF1R,0%
same,%Inh,IKK-alpha,0%
same,%Inh,IKK-beta,0%
same,%Inh,IKK-epsilon,0%
same,%Inh,INSRR,0%
same,%Inh,INSR,0%
same,%Inh,IRAK1,0%
same,%Inh,IRAK3,0%
same,%Inh,IRAK4,0%
same,%Inh,ITK,51%
same,%Inh,[1],52%
Cc1ccc(Nc2ccnc(Nc3ccc(C)c(F)c3)n2)cc1O.Cl [GW582868],%Inh,HASPIN,10%
same,%Inh,HCK,29%
same,%Inh,HIPK1,0%
same,%Inh,HIPK2,0%
same,%Inh,HIPK3,0%
same,%Inh,HIPK4,4%
same,%Inh,HPK1,30%
same,%Inh,HUNK,0%
same,%Inh,ICK,2%
same,%Inh,IGF1R,0%
same,%Inh,IKK-alpha,38%
same,%Inh,IKK-beta,18%
same,%Inh,IKK-epsilon,0%
same,%Inh,INSRR,0%
same,%Inh,INSR,0%
same,%Inh,IRAK1,42%
same,%Inh,IRAK3,76%
same,%Inh,IRAK4,25%
same,%Inh,ITK,9%
same,%Inh,[1],29%
Cc1ccc(-c2ccc3occ(-c4ccc(S(C)=O)cc4)c3c2)nn1 (stereo not shown),%Inh,HASPIN,42%
same,%Inh,HCK,0%
same,%Inh,HIPK1,42%
same,%Inh,HIPK2,2%
same,%Inh,HIPK3,0%
same,%Inh,HIPK4,0%
same,%Inh,HPK1,0%
same,%Inh,HUNK,0%
same,%Inh,ICK,0%
same,%Inh,IGF1R,0%
same,%Inh,IKK-alpha,0%
same,%Inh,IKK-beta,0%
same,%Inh,IKK-epsilon,0%
same,%Inh,INSRR,0%
same,%Inh,INSR,0%
same,%Inh,IRAK1,0%
same,%Inh,IRAK3,0%
same,%Inh,IRAK4,5%
same,%Inh,ITK,0%
same,%Inh,[1],0%
N#Cc1cnc2cc(-c3cnc(CNCCN4CCOCC4)s3)ccc2c1Nc1ccc(Oc2ccccc2)cc1 [GW664114],%Inh,HASPIN,0%
same,%Inh,HCK,99%
same,%Inh,HIPK1,0%
same,%Inh,HIPK2,0%
same,%Inh,HIPK3,17%
same,%Inh,HIPK4,0%
same,%Inh,HPK1,89%
same,%Inh,HUNK,12%
same,%Inh,ICK,0%
same,%Inh,IGF1R,17%
same,%Inh,IKK-alpha,29%
same,%Inh,IKK-beta,23%
same,%Inh,IKK-epsilon,43%
same,%Inh,INSRR,0%
same,%Inh,INSR,7%
same,%Inh,IRAK1,49%
same,%Inh,IRAK3,0%
same,%Inh,IRAK4,37%
same,%Inh,ITK,21%
same,%Inh,[1],10%
COc1cccc(NC(=O)NCCNc2ccnc(Nc3ccc(F)cc3)n2)c1 [GSK1379879],%Inh,HASPIN,0%
same,%Inh,HCK,0%
same,%Inh,HIPK1,0%
same,%Inh,HIPK2,0%
same,%Inh,HIPK3,7%
same,%Inh,HIPK4,0%
same,%Inh,HPK1,34%
same,%Inh,HUNK,11%
same,%Inh,ICK,10%
same,%Inh,IGF1R,0%
same,%Inh,IKK-alpha,0%
same,%Inh,IKK-beta,0%
same,%Inh,IKK-epsilon,0%
same,%Inh,INSRR,0%
same,%Inh,INSR,0%
same,%Inh,IRAK1,25%
same,%Inh,IRAK3,14%
same,%Inh,IRAK4,21%
same,%Inh,ITK,6%
same,%Inh,[1],23%
CN(c1ccc2c(c1)nc(NCc1ccccc1)n2C)c1ccnc(Nc2ccc(CS(C)(=O)=O)cc2)n1.Cl [GW811603],%Inh,HASPIN,3%
same,%Inh,HCK,49%
same,%Inh,HIPK1,41%
same,%Inh,HIPK2,46%
same,%Inh,HIPK3,0%
same,%Inh,HIPK4,38%
same,%Inh,HPK1,72%
same,%Inh,HUNK,0%
same,%Inh,ICK,29%
same,%Inh,IGF1R,6%
same,%Inh,IKK-alpha,0%
same,%Inh,IKK-beta,0%
same,%Inh,IKK-epsilon,0%
same,%Inh,INSRR,44%
same,%Inh,INSR,10%
same,%Inh,IRAK1,0%
same,%Inh,IRAK3,0%
same,%Inh,IRAK4,0%
same,%Inh,ITK,0%
same,%Inh,[1],12%
